Experimental data: ChEMBL document CHEMBL1157539, “Thousands of chemical starting points for antimalarial lead identification” (Nature, 2010)
The full ranking holds about 13,000 compounds; the median of “IFI” is about 4, and the highest 2% start at about 17. The list comes from a sample in which the highest values are over-represented; it also holds similar structures and randomly drawn compounds.

Assay: GSK_TCMDC: Inhibition Frequency Index (IFI). The number of non-kinase HTS assays where a compound showed > 50 % inhibition, expressed as a percentage of the number of such assays in which the compound was tested
Type: functional

| Compound | IFI [%] |
| --- | --- |
| Cc1ccc(C(O)CNc2ccnc(Nc3cccc(-c4csc(C)n4)c3)n2)cc1 (stereo not drawn) | 8.74 |
| COc1cc2ccccc2c(CNCCCCCCNCc2c(OC)c(OC)cc3ccccc23)c1OC | 12.1 |
| CN(C)/C(=N/C(=N)NCc1ccc(Cl)c(Cl)c1)NCCCCCCN/C(=N\C(=N)NCc1ccc(Cl)c(Cl)c1)N(C)C | 11.8 |
| O=C(Nc1ccc(Cl)c(Cl)c1)Nc1ccccc1N1CCNCC1 | 15 |
| CC(C)C[C@H](NC(=O)c1cc2ccccc2s1)C(=O)N[C@H]1CCN(Cc2ccc(OC3CCN(C)C3)c(Cl)c2)C1 (stereo partly drawn) | 6.67 |
| O=C(Nc1cccc([N+](=O)[O-])c1)Nc1ccc(Cl)c(C(F)(F)F)c1 | 10 |
| CC1(C)CCC(C)(C)c2c1ccc(C1CCN(CCCCNC(=O)c3ccc(-c4ccc(Cl)cc4)cc3)CC1)c2O | 13.7 |
| CC(=O)c1ccc2nc[nH]c(=O)c2c1 | 26.1 |
| CC(C)Oc1ccc2ccccc2c1CNCCCCCCNCc1c(OC(C)C)ccc2ccccc12 | 18.5 |
| Cn1c(Nc2cc(C(C)(C)C)on2)nc2cc(Nc3ccnc(Nc4ccc(CS(C)(=O)=O)cc4)n3)ccc21 | 0.95 |
| Cc1cccn2c(=O)c3cc(C(=O)NCCc4ccccc4)c(=N)n(CCCOC(C)C)c3nc12 | 4.3 |
| Nc1nc(O)c2c(n1)CCc1c(Br)cccc1-2 | 2.31 |
| Cc1ccc2c(=O)cc(CCc3cccc(F)c3F)n(CC(=O)N(Cc3ccc(-c4ccc(C(F)(F)F)cc4)cc3)C3CCN(C)CC3)c2n1 | 8.51 |
| COc1ccc(C(=O)NC(Nc2ccc([N+](=O)[O-])cc2)C(Cl)(Cl)Cl)cc1 (stereo not drawn) | 13.4 |
| CC(C)COc1ccc(Cl)cc1Cc1nc(-c2nc3ccc(CN4CCCCC4)cc3[nH]2)co1 | 18.3 |
| O=C(Nc1cc(C(F)(F)F)cc(C(F)(F)F)c1)Nc1ccc(Cl)c(Cl)c1 | 19.1 |
| O=C(Nc1ccc(-c2cccc(-c3nc4cc(C(F)(F)F)ccc4[nH]3)c2)cc1)c1ccoc1 | 7.08 |
| Cc1cc(=O)[nH]c(-n2nc(C)cc2NC(=O)C2(c3ccc(Cl)cc3)CCCC2)n1 | 19.2 |
| COc1ccc(CCN(C)CCCN2CCC(NC(=O)c3cccc4c(=O)c5ccccc5sc34)CC2)cc1OC | 21.9 |
| Cc1cc(N[C@@H](Cc2ccccc2)C(=O)NCc2cccc(F)c2)nc(NCc2ccccc2C)n1 | 4.88 |
| CCCCCNC(=N)c1ccc(OCCCCCOc2ccc(C(=N)NCCCCC)cc2)cc1 | 5 |
| Cc1cc(C(=O)NC2CCN(CC3(c4ccccc4)CCCCC3)CC2)on1 | 6.38 |

| Compound | IFI [%] |
| --- | --- |
| CC(C)COc1ccc(Cl)cc1Cc1ccc(-c2nc3ccc(Cl)cc3[nH]2)o1 | 19.1 |
| Fc1ccc2[nH]cc(CCNCc3ccc(-c4cccc(-c5nc6ccccc6[nH]5)c4)cc3)c2c1 | 17.8 |
| O=C(/C=C/c1ccc(Cl)c(Cl)c1)NCCCCCN1CCC(c2n[nH]c(-c3ccccc3)c2Br)CC1 | 12.9 |
| COc1ccc2[nH]ccc(=NN=Cc3ccc(F)cc3)c2c1 | 2.22 |
| O=C(Nc1ccc(-c2oc(C(=O)NCCc3cccc(Cl)c3)cc2-c2ccncc2)cc1)Nc1cccc(Cl)c1 | 2.78 |
| Cc1ccc2nc(C)n(C3CCN(C(=O)Cc4ccc(F)c(F)c4)CC3)c2c1 | 0 |
| CCOc1c(CNCCCCCCNCc2ccc3ccccc3c2OCC)ccc2ccccc12 | 22 |
| CN(C)CCNCc1cccc(-c2ccc3c(Nc4cc(O)c(Cl)cc4F)ccnc3c2)c1 | 3.68 |
| Cc1cc(N(C)C)nc(Nc2ccc(NC(=O)c3c(F)cccc3Cl)cc2)n1 | 1.89 |
| COc1cc(NCCCNC(=O)c2ccc(Cl)c(Cl)c2)nc2ccccc12 | 12.5 |
| Clc1cccc(Nc2ccc3c(N4CCCCC4)ncnc3n2)c1 | 8.33 |
| NCCCOc1cnc(-c2ccccc2)c2nc(-c3nonc3N)n(CCc3ccccc3)c12 | 18.8 |
| CC1(CCc2ccccc2)N=C(N)N=C(N)C1c1ccc(Cl)c(Cl)c1 (stereo not drawn) | 2.94 |
| O=C(NCCc1ccccc1)N(Cc1ccc(-c2cccc(CN3CCNCC3)c2)cc1)C1CCN(Cc2ccccc2)CC1 | 6.67 |
| CC(C)COc1ccc(Cl)cc1Cc1ccc(-c2nc3ccc(F)cc3[nH]2)o1 | 15.5 |
| CC(C)Cn1cc(C2CCN(CCN3CCC(CNC(=O)c4ccc(-c5ccc(C(F)(F)F)cc5)cc4)CC3)CC2)c2ccccc21 | 9.17 |
| Cc1cccc(CNc2nc(C)cc(N[C@@H](Cc3ccccc3)C(=O)NCc3cccc(F)c3)n2)c1 | 19.1 |
| Nc1nc(N)c2c(ccc3c2ccn3Cc2ccc(Cl)cc2)n1 | 13.2 |
| CCn1c(-c2nonc2N)nc2c(-c3ccc(CO)o3)ncc(OCCCN)c21 | 15.4 |
| Cc1cccc2nc(-c3ccc(-c4ccc(CNCc5ccc(CN)cc5)cc4)s3)[nH]c12 | 11.9 |
| CC(C)CCN1CCC(Oc2ccc(NC(=O)c3cccs3)cc2Cl)CC1 | 8.06 |
| Clc1ccc(CNCCCCCCNCc2ccc(Cl)cc2)cc1 | 11.3 |

| Compound | IFI [%] |
| --- | --- |
| CC(C)(C)c1ccc2[nH]c(-c3ccc(/C=C/C(=O)NCc4cccc(C(F)(F)F)c4)cc3)nc2c1 | 2.9 |
| COc1ccc(C(=O)CCC(=O)N(Cc2ccc(-c3ccc(CNCCc4ccccc4)cn3)cc2)C(C)CN(C)C)cc1F (stereo not drawn) | 6.9 |
| Cc1cnc(C(=O)Nc2ccc3c(c2)CCCN(Cc2c[nH]c4cnccc24)C3)cn1 | 0 |
| Cc1ccc(/C=C/C(=O)NC2CCC(N3CCC(c4ccccc4C)CC3)CC2)cc1F (stereo not drawn) | 13.3 |
| Oc1ccc(CCCNc2nc(NCc3ccccc3-c3ccccc3)nc(NC3CCNCC3)n2)cc1 | 15.2 |
| Cc1ccc(NC(=O)Nc2ccc(Cl)c(C(F)(F)F)c2)cc1-c1ccc(C(=O)Nc2ccncc2)cc1 | 18.3 |
| COc1ccc(-n2cc(C(=O)c3cc(Br)ccc3O)cc(C#N)c2=O)cc1Cl | 14.8 |
| COc1ccc(Cl)cc1C(=O)Nc1ccc(-c2nc3ccccc3[nH]2)cc1 | 6.52 |
| CCNc1cc(C)nc(Nc2ccc(NC(=O)c3c(F)cccc3Cl)cc2)n1 | 18.2 |
| CN1CCC(N2CCN(Cc3cccc(-c4ccc(-c5nc6cc(C(F)(F)F)ccc6[nH]5)cc4)c3)CC2)CC1 | 9.72 |
| COc1ccc2nccc(N3CCN(CCNCc4ccc5c(n4)NC(=O)CO5)CC3)c2c1 | 3.73 |
| CC(C)COc1ccc(Cl)cc1Cc1ccc(-c2nc3cc(F)c(F)cc3[nH]2)o1 | 13.7 |
| Cc1cccc2nc(-c3ccc(-c4ccc(CN5CCCC(N)C5)cc4)cc3)[nH]c12 (stereo not drawn) | 4.23 |
| CN1CCN(Cc2cccc(Nc3nccc(Nc4ccc(Oc5ccccc5)cc4)n3)c2)CC1 | 3.01 |
| N=C1N=C(N)NC2(CCCCC2)N1OCCCOc1cccc2ccccc12 | 9.16 |
| Oc1ccc2ccccc2c1C=NNc1nc(=Nc2ccccc2)nc(N2CCOCC2)[nH]1 | 3.68 |
| CC1(C)N=C(N)N=C(N)N1OCCCc1ccccc1 | 4.35 |
| CN(c1ccc(NC(=O)Nc2cccc(Cl)c2)cc1)c1ccnc(N)n1 | 6.9 |
| COc1ccc2nccc([C@@H](O)CN3CCC(NCc4nc5cc(F)cc(F)c5[nH]4)CC3)c2c1 | 3.65 |
| O=C(NC1CCC(N2CCC(Cc3ccc(F)cc3)CC2)CC1)c1cc2ccccc2[nH]1 (stereo not drawn) | 14.7 |
| CC(C)(C)c1ccc(C(=O)Nc2cccc(Nc3c(C(=O)NCc4cccc(C(F)(F)F)c4)cnc4c(O)cccc34)c2)cc1 | 3.68 |
| CCn1c(-c2nonc2N)nc2c(-c3cccc(NC(=O)Nc4ccc5c(c4)CCC5)c3)ncc(OCCCN)c21 | 14.8 |

| Compound | IFI [%] |
| --- | --- |
| Oc1ccc(CCNc2nc(N/N=C/c3ccc(Cl)cc3)nc(N3CCNCC3)n2)cc1 | 0.75 |
| CC1CN(c2nc(NCCc3ccc(O)cc3)nc(NCc3ccccc3-c3ccc(C(F)(F)F)cc3)n2)CC(C)N1 (stereo not drawn) | 17.2 |
| O=[N+]([O-])c1cnc(Nc2ccccc2O)nc1Nc1ccccc1O | 19.2 |
| CC(=O)Oc1c(Cl)c(C)nc(C)c1-c1ccc(Oc2ccc(OC(F)(F)F)cc2)cc1 | 6.35 |
| CCn1c(C(C)C)cc2c3c(N)nc(N)nc3ccc21 | 2.88 |
| CS(=O)(=O)CCNCc1nc(-c2ccc3c(Nc4ccc(Cl)cc4F)ccnc3c2)cs1 | 7.69 |
| CCN1CCC(N(Cc2ccc(-c3ccc(C(F)(F)F)cc3)cc2)C(=O)Cn2nc(C)c(=O)cc2SCc2ccc(F)cc2)CC1 | 19.6 |
| O=C(Nc1ccc(SC(F)(F)F)cc1)Nc1ccnc2ccccc12 | 9.29 |
| O=C(CNCC1CCCCC1)Nc1cc(C(F)(F)F)ccc1Cl | 4.23 |
| COc1ccccc1C1CCN(C2CCC(NC(=O)/C=C/c3cc(F)cc(C(F)(F)F)c3)CC2)CC1 (stereo not drawn) | 11.5 |
| COc1ccc(N2CCN(CCCCNC(=O)c3ccc(NC(=O)c4cc(C(F)(F)F)cc(C(F)(F)F)c4)cc3)CC2)cc1OC | 3.51 |
| Cc1cccc2nc(-c3cccc(-c4cccc(CNCc5ccc(S(C)(=O)=O)cc5)c4)c3)[nH]c12 | 8.65 |
| COc1cc(NCCCNCc2cn(S(=O)(=O)c3ccccc3)c3ccccc23)nc2ccccc12 | 8.96 |
| C[C@H](Cc1ccc(OCCCCCCOc2ccc(C[C@@H](C)N[C@H](C)c3ccccc3)cc2)cc1)NC[C@H](O)c1cccc(Cl)c1 | 19.6 |
| COc1cc(NCCCNCc2cn(Cc3cc(Br)cc(Br)c3)c3ccccc23)nc2ccccc12 | 17.4 |
| Cc1ccc(C(=O)Nc2ccc(F)cc2)cc1-c1nc(NC2CC(C)(C)NC(C)(C)C2)nc2c1ccc(=O)n2-c1c(F)cccc1F | 10.9 |
| N/C(=N\c1cccc(Cc2ccccc2)n1)NCc1ccccc1 | 21 |
| CCN(CC)CCCC(C)Nc1ccnc2ccc(OC)cc12 (stereo not drawn) | 0.73 |
| C[C@@H](C(N)=O)N1CCCCC1c1ccc(OCc2cccc(F)c2)cc1 (stereo partly drawn) | 33.8 |
| CC1(C)C(=O)N=C2C1=C(O)C(=O)c1ccccc12 | 17.2 |
| CCc1cn(CC(=O)N(CCOc2ccc(-c3ccc(C(F)(F)F)cc3)cc2)CCN(CC)CC)c(SCc2ccc(F)cc2)nc1=O | 6.34 |
| C=CCOc1ccc2ccccc2c1CNCCCCCCNCc1c(OCC=C)ccc2ccccc12 | 19.6 |
